According to PubChem BioAssay AID651822 (The Scripps Research Institute Molecular Screening Center, 2012):
About 970 (42%) of roughly 2,300 compounds were called active. So high a share suggests a set chosen from earlier hits. Only a sample is shown. Values without a mark were called inactive. Rule as the data show it: active = inhibition above about 4.5%; inactive = the rest.

The compounds below were run on Methionine sulfoxide reductase A (Bos taurus) (assay: bovine MsrA inhibitors, retest, confirmation, biochemical, absorbance, HTS (AID 651822;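 also: coupled to thioredoxin reductase with NADPH and selenocystamine and DMSO as substrate; 0% = vehicle only and 100% = full effect of reference inhibitor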)). Conditions: purified bovine MsrA, absorbance read-out; at 15.5 µM; stronger effect = higher value.

Compound	inhibition
CCCCC(=O)N/N=C/c1c(O)n(CC)c(=S)n(CC)c1=O	6.08% (active)
COc1ccc(C(=O)C2CCCN(Cc3ccc(C)s3)C2)cc1OC (stereo not drawn)	-0.82%
CCOc1ccc(-c2cc(C)[n+](CCN(CC)CC)c(-c3ccc(OCC)cc3)c2)cc1	3.69%
